Assay outcomes deposited in PubChem by several laboratories.
The list is not random: actives were taken first. Their share in the collection is about 3.8%.
Mdm2-MdmX inh: inhibitors of human Mdm2/MdmX interaction; O15151+Q00987; SaOS-2 split-luciferase Mdm2/MdmX complementation, luminescence; inhibition, % at 8 µM; 330,000 tested, 3% active;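 active = inhibition of at least 50% at 8 µM in the primary screen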
Target sequence (O15151 whole entry, looked up): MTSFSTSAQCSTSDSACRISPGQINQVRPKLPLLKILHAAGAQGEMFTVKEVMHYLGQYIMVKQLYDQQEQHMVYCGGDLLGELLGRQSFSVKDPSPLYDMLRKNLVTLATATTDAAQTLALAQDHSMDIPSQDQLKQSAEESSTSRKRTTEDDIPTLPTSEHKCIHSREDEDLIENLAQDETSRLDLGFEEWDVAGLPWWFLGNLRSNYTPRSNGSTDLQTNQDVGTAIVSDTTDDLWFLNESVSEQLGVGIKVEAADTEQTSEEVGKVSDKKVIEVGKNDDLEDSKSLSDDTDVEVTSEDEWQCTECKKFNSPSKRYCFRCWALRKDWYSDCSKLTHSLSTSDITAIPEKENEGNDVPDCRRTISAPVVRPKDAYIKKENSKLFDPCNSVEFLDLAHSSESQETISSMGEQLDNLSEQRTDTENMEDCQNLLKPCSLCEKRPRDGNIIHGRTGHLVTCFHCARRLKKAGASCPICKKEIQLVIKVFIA
Target sequence (Q00987 whole entry, looked up): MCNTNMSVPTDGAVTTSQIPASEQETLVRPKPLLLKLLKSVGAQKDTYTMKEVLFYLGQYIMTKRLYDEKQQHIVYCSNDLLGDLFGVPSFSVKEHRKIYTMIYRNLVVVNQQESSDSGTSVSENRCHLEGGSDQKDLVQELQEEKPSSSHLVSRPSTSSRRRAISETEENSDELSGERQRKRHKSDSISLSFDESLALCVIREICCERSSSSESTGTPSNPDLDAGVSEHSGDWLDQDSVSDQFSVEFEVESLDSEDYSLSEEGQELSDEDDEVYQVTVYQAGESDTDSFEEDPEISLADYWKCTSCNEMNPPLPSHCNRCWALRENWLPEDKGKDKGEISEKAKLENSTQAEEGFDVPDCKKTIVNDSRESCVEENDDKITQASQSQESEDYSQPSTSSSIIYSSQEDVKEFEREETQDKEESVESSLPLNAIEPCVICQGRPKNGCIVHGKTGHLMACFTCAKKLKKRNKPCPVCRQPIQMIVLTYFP
Shn3 3UTR inh: Schnurri-3 reporter inhibition in Clone20 osteoblasts | Clone20 osteoblast Shn3 3'UTR firefly luciferase, 24 h | inhibition, % at 12.5 µM | 360,000 tested, 0.52% active;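 active = mean inhibition of at least 75% with every replicate also reaching 75%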;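 also: 0% = median of neutral control wells and 100% = pilot-screen positive control compound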
Gli-Sufu block: Gli-Sufu pathway antagonism | AID 588413 | inhibition, % at 5 µM | 340,000 tested, 0.74% active | Sufu-KO-LIGHT fibroblasts, Gli luciferase reporter luminescence;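 active = inhibition above about 55%, limit read from the data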;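 also: 0% = DMSO-treated cells and 100% = wells with medium but no cells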
Jurkat NFkB inh: inhibitors of the PMA/ionomycin-induced NF-kB reporter in Jurkat cells. PMA/ionomycin-induced NF-kB luciferase reporter, luminescence. inhibition, % at 4 µM. AID 435003. 330,000 tested, 0.53% active; in the data active = inhibition above about 50%
697 NFkB inh: inhibitors of the PMA/ionomycin-induced NF-kB reporter in 697 B cells | 697 B-cell NF-kB luciferase reporter, 16 h | inhibition, % at 4 µM | 330,000 tested, 0.33% active; in the data active = inhibition above about 35%
Gli antag conf: confirmation of Gli-SUFU pathway antagonists; shares compounds with Gli-Sufu block; 2,500 tested, 40% active; AID 602428; inhibition, % at 5 µM; Sufu-KO-LIGHT cells, Gli luciferase reporter, luminescence;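 active = mean inhibition at 5 µM reaching about 45%, limit read from the data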;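 also: plate controls were DMSO-treated cells for no effect and wells lacking cells for full effect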
SufuKO cytotox: cytotoxic in Gli-SUFU antagonist counter-screen; shares compounds with Gli-Sufu block; Sufu-KO-LIGHT cells cytotoxicity, ATP luminescence; cytotoxicity, % at 5 µM; 2,500 tested, 32% active; AID 651994;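 active = mean cytotoxicity at 5 µM above about 25%, limit read from the data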;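 also: cells exposed to compound overnight for roughly 16 to 18 hours; plate controls were DMSO wells with cells for no effect and medium without cells for full effect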
Wnt3a counter: counter-screen for Gli-SUFU antagonists: Wnt3a reporter inhibition. 2,500 tested, 20% active. shares compounds with Gli-Sufu block. inhibition, % at 6.25 µM. Wnt-LIGHT cells, Wnt3a-driven luciferase reporter, luminescence;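 active = mean inhibition above about 25%, limit read from the data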
* marks the source's active call; other numbers are inactive results; x = no result shown.

SMILES	Mdm2-MdmX inh	Shn3 3UTR inh	Gli-Sufu block	Jurkat NFkB inh	697 NFkB inh	Gli antag conf	SufuKO cytotox	Wnt3a counter
CCc1cc(C(=O)NC2CCCN(Cc3ccccc3F)C2)n(C)n1 (stereo not given)	24	71	65*	30	-32	45	15	5
CC(=O)N(C)c1cccc(-c2ccc3nnc(C)n3n2)c1	-7	3	56*	-3	19	16	2	23
C/C=C1\COC(C(=O)NCc2ccccc2)(C(F)(F)F)C=C1C=C1CCCCC1 (stereo not given)	21	17	29	12	-1	x	x	x
Cc1cncc(N2CCN(c3ccccn3)CC2)n1	x	-5	x	x	x	x	x	x
CC(C)(C)C(=O)NC(=S)Nc1ccccc1C(=O)NC1CCCCC1	11	x	76*	8	-14	21	46*	-21
O=C(C1CCC(C(=O)N2CCCCC2)CC1)N1CCCCC1 (stereo not given)	30	6	-14	8	-10	x	x	x
CCOC(=O)N1CCN(c2cc(=O)n(-c3ccccc3Cl)c(=O)[nH]2)CC1	20	-13	54	-5	12	16	23	2
O=C(Cn1c(=O)oc2ccccc21)Nc1ccc(S(=O)(=O)N2CCCCC2)cc1	8	-4	54	-11	2	11	7	-21
CC1=CC(C)C2(COC(c3ccc[n+](C)c3)OC2)C(C)C1 (stereo not given)	x	17	58*	x	x	53*	17	-4
CC(C)CCOC(=O)C[N+](C)(C)CCOC1CC2CCC1(C)C2(C)C (stereo not given)	23	69	77*	-1	2	73*	23	23
COc1ccc(CCN(C(=O)C(F)(F)F)C(C(=O)NC2CCCC2)c2cccs2)cc1 (stereo not given)	-4	21	51	-6	-37	10	21	-10
CCOC(=O)c1cc(NC(=O)COc2ccc([N+](=O)[O-])cc2)cc(C(=O)OCC)c1	23	-7	63*	10	21	25	2	-25
Nc1nc(NCc2ccco2)nc(N2CCN(Cc3ccccc3)CC2)c1[N+](=O)[O-]	3	12	12	1	-8	x	x	x
O=C(CSc1ccc2nnc(-c3cccnc3)n2n1)NCc1ccco1	28	3	82*	2	0	13	17	-10
COc1ccc(-c2nc(CS(=O)(=O)CC(=O)NCCCN3CCN(C)CC3)c(C)o2)cc1	-19	-13	53	-14	-61	11	10	-2
CCc1nc2ccccc2c(NC(=O)CN2CCC(C)CC2)c1C	2	-8	51	2	-21	18	8	-3
CCOC(=O)C1(Cc2cccc(OC)c2)CCN(C/C=C/c2ccc(OC)cc2)CC1	7	88*	53	8	-10	38	28*	-38
CCOC(=O)Cn1ccc2cc(S(=O)(=O)N3CCCC3)ccc21	x	-28	x	x	x	x	x	x
COc1ccc(S(=O)(=O)NC2CC(C)(C)NC(C)(C)C2)cc1C(C)C	26	x	51	-1	2	17	11	-18
O=C(O)Cc1csc(Nc2cccc(Cl)c2)n1	6	-31	69*	-8	3	13	20	-31
CC(=O)N1CCOc2ccc(S(=O)(=O)NC(C)c3ccccc3)cc21 (stereo not given)	2	-7	61*	2	-11	24	-6	1
Cc1cc(C)nc(CCNC(=O)CC2C(=O)NCCN2Cc2ccccc2)n1 (stereo not given)	3	-8	52	4	-7	21	-4	2
Cc1ccc(C(=O)N2CCN(c3nc4ccccc4n3C)CC2)cc1	-13	-1	70*	-3	-14	13	23	-83
CCCCCCCC/C=C\CCCCCCCC(=O)NCCO	10	2	-7	10	8	x	x	x
CCOC(=O)c1c(C)[nH]c(C)c1S(=O)(=O)N(C)CC(=O)Nc1cc(C)ccc1OC	8	25	8	1	4	x	x	x
SMILES	Mdm2-MdmX inh	Shn3 3UTR inh	Gli-Sufu block	Jurkat NFkB inh	697 NFkB inh	Gli antag conf	SufuKO cytotox	Wnt3a counter
CSCCC(NC(=O)c1cccc(S(=O)(=O)N2CCOCC2)c1)C(=O)Nc1ccc(F)cc1 (stereo not given)	9	-3	68*	7	7	17	3	-19
O=C(c1ccc(S(=O)(=O)NCc2ccco2)cc1)N1CCN(Cc2ccc3c(c2)OCO3)CC1	12	12	4	14	-11	x	x	x
Cc1nc2cc(N=NC3=C(O)CCCC3=O)ccc2s1	-7	-9	-7	-70	-117	x	x	x
CN1CCN(CCCNCc2cn(CCC#N)c3ccccc23)CC1	-5	8	5	-21	-1	x	x	x
COc1ccc(S(=O)(=O)N2CCN(Cc3cccc(OC)c3)CC2)cc1	3	22	62*	16	10	23	-3	8
Cn1c(=O)c2c(nc(NCCOc3ccc(C(C)(C)C)cc3)n2C)n(C)c1=O	-12	17	64*	35	-28	47*	8	7
COc1ccc(-c2c[n+](CC(=O)c3cccs3)c3n2CCC3)cc1	35	12	6	13	-5	x	x	x
CN(CC(=O)Nc1ccc(F)cc1)C(=O)COC(=O)c1cc(Br)c(Br)s1	x	13	65*	x	x	9	-13	-6
COc1ccc(-c2c(NC(C)=O)n(C)c3ccccc3c2=O)cc1	-6	0	100*	7	8	11	22	-22
CCC(C)(C)c1ccc(Oc2ccc(N)cc2)cc1	x	88*	74*	x	x	83*	31*	105*
Cc1ccc(C(=O)NC(=S)/C=C2\N(C)c3ccccc3C2(C)C)cc1	19	75	77*	41	-4	27	12	-10
O=C(NCC(c1ccco1)N1CCCC1)c1sc2ccccc2c1Cl (stereo not given)	11	-15	51	-11	-10	16	11	-81
c1ccc(CN2CCN(c3ncccn3)CC2)cc1	-17	17	-3	9	3	x	x	x
COc1cccc(Cn2c(NCc3ccco3)nc3c2c(=O)n(C)c(=O)n3C)c1	12	x	81*	17	-15	80*	41*	39*
NS(=O)(=O)c1ccc(CCNC(=O)COC(=O)/C=C/c2ccccc2Cl)cc1	-13	-9	9	4	18	x	x	x
NS(=O)(=O)c1ccc(CCNCc2cc(Cl)ccc2OCc2ccccc2)cc1	29	84	56*	15	-27	23	-6	-17
CCC(C(=O)Nc1ccc2c(c1)OCCO2)n1c(=O)[nH]c2ccccc2c1=O (stereo not given)	22	27	53	5	-1	23	-8	48*
